# Rows were chosen to be rich in hits. Some 31% of all compounds tested hit in one or more screens of this group.
# CYP2C9 inhib: inhibitors of human CYP2C9. P11712. inhibition, % at 5 µM. CYP2C9 Supersomes, luciferin-H conversion, luminescence. hit rate 20% among 96,000;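 active = blocking of liver enzyme CYP2C9 beyond about 50% at 5 µM, limit read from the data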
# CYP2C9 act: CYP2C9 (human) activation | hit rate 1.4% among 96,000 | activation factor at 5 µM | recombinant CYP2C9, luciferin-H conversion, luminescence; stronger effect = higher value; factor 1 = untreated enzyme, 0 = blocked | AID 1024 | P11712;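 active = activation factor of 2 or more for CYP2C9 at a 5 µM dose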;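 note: 0 = sulfaphenazole-blocked wells and 1 = vehicle-only wells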
# CYP2C19 inhib: human CYP2C19 inhibition | P33261 | CYP2C19 Supersomes, luciferin-H EGE luminescence, 30 min | inhibition, % at 5 µM | hit rate 21% among 96,000;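 active = CYP2C19 inhibition above a set limit at 5 µM in the primary screen, cut at about 50% in these data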;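 note: plate controls were negative control wells for no effect and 2.5 mM tranylcypromine positive control for full effect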
# Target sequence (P33261 whole entry, looked up): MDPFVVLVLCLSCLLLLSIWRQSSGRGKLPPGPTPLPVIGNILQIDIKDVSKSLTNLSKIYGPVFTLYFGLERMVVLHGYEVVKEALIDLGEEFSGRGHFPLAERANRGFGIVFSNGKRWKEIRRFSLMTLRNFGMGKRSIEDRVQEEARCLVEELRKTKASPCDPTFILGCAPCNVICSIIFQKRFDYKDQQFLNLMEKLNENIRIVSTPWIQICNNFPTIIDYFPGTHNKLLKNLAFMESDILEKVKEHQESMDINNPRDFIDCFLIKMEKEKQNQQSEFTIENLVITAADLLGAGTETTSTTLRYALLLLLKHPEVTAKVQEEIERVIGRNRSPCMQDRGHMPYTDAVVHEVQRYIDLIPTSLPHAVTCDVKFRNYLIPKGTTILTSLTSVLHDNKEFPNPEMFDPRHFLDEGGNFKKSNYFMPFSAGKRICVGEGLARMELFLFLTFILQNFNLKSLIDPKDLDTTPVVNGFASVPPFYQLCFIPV
# PLAP activator: activators of human placental alkaline phosphatase; purified PLAP enzyme, luminescent substrate read-out; stronger effect = higher value; activation fold at 20 µM; hit rate 1.2% among 96,000; AID 696; in the data active = activation fold above about 2
# CYP2C19 act: increases human CYP2C19 enzyme activity; activation factor at 5 µM; P33261; 96,000 tested, under 10 active; recombinant CYP2C19, luciferin-H EGE luminescence; stronger effect = higher value; 0 = fully inhibited enzyme, 1 = untreated enzyme;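 active = activation factor of at least 2 at 5 µM in the primary screen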;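 note: 0 = wells with 2.5 mM tranylcypromine and 1 = vehicle-only wells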
# Active calls of the source: *.
SMILES,CYP2C9 inhib,CYP2C9 act,CYP2C19 inhib,PLAP activator,CYP2C19 act
Cc1ccc(SC(C)C(=O)Nc2c(C)n(C)n(-c3ccccc3)c2=O)cc1 (configuration not stated),6.8,0.9,16.8,1.1,0.8
COc1ccc(CNC(=O)CSc2ncnc3nc[nH]c23)cc1,17.2,0.8,60.8*,0.8,0.4
O=C(NCCCNC(=O)C(F)(F)C(F)F)C(F)(F)C(F)F,15.7,0.8,9.5,1,0.9
COc1ccc(Cl)cc1NC(=S)NCCc1c[nH]c2ccccc12,-130.2,2.3*,92.2*,0.7,0.1
CCOC(=O)c1sc2ncnc(NCC(c3cccs3)N(C)C)c2c1C (configuration not stated),8.8,0.9,57.8*,1.5,0.4
O=C1CC(N2CCC(c3nc4ccccc4o3)CC2)C(=O)N1c1cc(Cl)cc(Cl)c1 (configuration not stated),77.7*,0.2,33.2,1.5,0.7
O=C(Nc1ccccc1-c1ccccc1)NC1CCN(CC(=O)N2CCOCC2)CC1,-15.3,1.2,-1.4,1.5,1
Cc1nc2ccc(S(=O)(=O)NC(C(=O)N3CCC(C)CC3)C(C)C)cc2s1 (configuration not stated),28.6,0.7,13.0,1.5,0.9
O=C(Nc1ccc(Cc2ccncc2)cc1)c1ccc(Br)o1,96.8*,0,86.7*,0.9,0.1
c1ccc(COc2ccc(OCCCn3cncn3)cc2)cc1,95.6*,0,94.4*,1.4,0.1
CC1(c2ccccc2)CC2CC(c3ccccc3)N1O2 (configuration not stated),53.7*,0.5,92.0*,1,0.1
CCOc1ccc(C(=O)Nc2nncs2)cc1OCC,-14.8,1.1,-9.7,1,1.1
O=C(CSc1nc(-c2cccs2)cc(C(F)(F)F)n1)NCc1ccccc1,91.1*,0.1,59.9*,0.8,0.4
O=C(c1ccco1)N1CCCSC1=Nc1ccccc1,17.8,0.8,18.2,1.1,0.8
O=C(CSCc1c(Cl)cccc1Cl)NCC1CCCO1 (configuration not stated),-53.8,1.5,6.7,1.2,0.9
O=c1[nH]ncn2cccc12,-13.2,1.1,-5.8,0.9,1.1
Cn1cc(SCC(=O)Nc2nccs2)c2ccccc21,24.4,0.8,64.4*,0.8,0.4
CC(c1nc2ccccc2c(=O)[nH]1)N1CCN(C)CC1 (configuration not stated),-34.1,1.3,-6.4,1.3,1.1
NC(=O)c1ccccc1-c1nc(-c2ccccc2)no1,-15.2,1.2,-1.1,0.8,1
CCOc1cc(C2NC(=O)N(C)C(C)=C2C(=O)OC)cc(Br)c1O (configuration not stated),85.5*,0.1,48.3,1.1,0.5
Cc1ccc(N(CC(=O)N/N=C/c2cccs2)S(C)(=O)=O)cc1Cl,68.6*,0.3,47.0,0.7,0.5
Cc1c(Cl)cccc1NC(=O)CSc1nnc(CCNC(=O)OC(C)(C)C)o1,68.1*,0.3,78.3*,1.7,0.2
Cc1ccc(Oc2ccccc2/C=C2\SC(=O)N(C)C2=O)cc1,32.0,0.7,51.0*,0.9,0.5
Cc1ccc2cccnc2c1NC(=S)NC(=O)c1ccccc1,13.7,0.9,39.1,1.9,0.6
O=C(NC1CCCC1)C(c1cccnc1)N(C(=O)c1csnn1)C1CC1 (configuration not stated),6.5,0.9,31.8,1.1,0.7
SMILES,CYP2C9 inhib,CYP2C9 act,CYP2C19 inhib,PLAP activator,CYP2C19 act
COCCSc1nnc(-c2cnccn2)o1,16.7,0.8,-5.1,0.9,1.1
C=CCSc1nnc(NC(=O)CSc2nc(CCC)cc(=O)[nH]2)s1,33.7,0.7,50.8*,1.2,0.5
O=S(=O)(/C=C/c1ccccc1)Nc1ccc2c(c1)OCO2,87.2*,0.1,99.8*,1.2,0
CCOC(=O)N1CCN(C(=O)CCN2C(=O)COc3ccc(C)cc32)CC1,-14.0,1.1,4.8,1,1
Cc1cccc(C)c1NC(=S)N/N=C/c1ccc(OCCC(C)C)cc1,61.7*,0.4,15.5,1.1,0.8
CCOc1ccc(C2N(c3ccc(OC)cc3)C(=O)C3CCCN32)cc1OC (configuration not stated),37.2,0.6,22.5,1.6,0.8
COc1ccc(N=CC2=C(O)CC(C)(C)CC2=O)cc1,25.3,0.7,21.2,1,0.8
CCOC(=O)Cn1nc(/C=C/c2ccc(C(C)C)cc2)ccc1=O,19.1,0.8,12.0,1.3,0.9
CC(C(=O)OCC(=O)Nc1ccc2c(c1)OCO2)N1C(=O)c2ccccc2C1=O (configuration not stated),68.3*,0.3,73.7*,1.1,0.3
CCOC(=O)c1c(C)[nH]c(C)c1C(=O)COC(=O)CCOc1ccccc1OC,83.3*,0.2,77.0*,1.3,0.2
CC1CC(=O)NN=C1c1ccc(N(C)C)c([N+](=O)[O-])c1 (configuration not stated),13.7,0.9,12.7,0.9,0.9
O=c1oc2ccccc2cc1-c1nnc(NCc2ccco2)s1,-16.8,1.2,5.1,0.8,0.9
CCCn1c(C2CC(=O)N(c3cc(OC)ccc3OC)C2)nc2ccccc21 (configuration not stated),35.2,0.6,22.9,1.3,0.8
O=C(O)CCCCNS(=O)(=O)c1ccc(Cl)c(C(F)(F)F)c1,1.2,1,13.9,1,0.9
O=C(NCc1cccnc1)C1CCN(S(=O)(=O)N2CCOCC2)CC1,3.3,1,12.7,1.2,0.9
CCOc1ccc(C2=Cc3cc(OC)c(OC)cc3C(=C(Cl)Cl)O2)cc1,21.1,0.8,10.4,1.3,0.9
CCC(C)(C)n1nnnc1C(c1ccc(C)cc1)N(Cc1ccco1)Cc1cccs1 (configuration not stated),90.5*,0.1,-3.8,0.9,1
CCc1noc(N)c1C(=O)Nc1ccc(F)c(Cl)c1,14.1,0.9,21.5,0.8,0.8
CCCCNc1nc(N(C)c2ccccc2)nc(-n2ccnc2)n1,83.6*,0.2,85.2*,1,0.1
Nc1nncn1C(=O)CCCOc1ccc(Cl)cc1Cl,6.2,0.9,64.6*,1,0.4
COc1ccccc1N(CC(=O)NCc1ccccn1)S(C)(=O)=O,0.3,1,5.2,0.8,0.9
O=C(c1cccs1)N1CCN(S(=O)(=O)N2CCCCC2)CC1,6.5,0.9,29.4,1.2,0.7
Cn1c2ccccc2c2c(C(=O)N3CCN(C(=O)c4ccco4)CC3)cn(C3CCCCC3)c(=O)c21,73.6*,0.3,40.0,1.5,0.6
Cc1ccc(S(=O)(=O)NCCCCCC(N)=O)cc1,11.0,0.9,32.0,0.9,0.7
CCCCOC(=O)c1cc(C)nc2ccc(Br)cc12,0.2,1,0.5,0.8,1

# Source: PubChem BioAssay
